Screening data: PubChem, National Center for Advancing Translational Sciences (NCATS)
Only some compounds are listed: those with a hit (about 7.1% of all), similar ones and a draw of the others.
ELG1 genotoxic – qHTS screen for small molecules that induce genotoxicity in human embryonic kidney (HEK293T) cells expressing luciferase-tagged ELG1 | HEK293T ELG1-luciferase reporter, luminescence, 16 h | Potency, µM (doses to about 46 µM), hits mostly activators | 1.3% of 330,000 active; note: nearly all actives have a fitted effect of over 60% in size
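Genotoxicity was scored as increased ELG1-luciferase reporter signal, measured by ONE-Glo luminescence (30 min, room temperature). Compound or vehicle exposure of the HEK293T reporter cells lasted 16 hr at 37°C.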
p53 reactivator – qHTS assay for re-activators of p53 using a Luc reporter; H1299 p53-A138V BP100-luciferase reporter, luminescence, 24 h; Potency, µM (highest dose often 92.2 µM), most hits filed as activators; 0.063% of 320,000 active; AID 504706, 2011; note: nearly all actives have a fitted effect of over 45% in size
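p53-null H1299 cells stably carrying temperature-sensitive p53-A138V and a BP100-luciferase reporter were pinned with compounds (4-point, 1:5 series) and held 24 hrs at 37 deg C. Luminescence was read 10 min after detection reagent.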
ELG1 DNA repair – qHTS screen for small molecules that inhibit ELG1-dependent DNA repair in human embryonic kidney (HEK293T) cells expressing luciferase-tagged ELG1; HEK293T ELG1-luciferase reporter, luminescence, 16 h; DNA damage induced by 5-fluorouridine; Potency, µM (highest dose often 46.1 µM), usual class: inhibitors; 2.3% of 330,000 active; AID 504467, 2011; note: nearly all actives have a fitted effect of over 55% in size
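Reporter activity after DNA damage by 5-fluorouridine is monitored. Compound-treated cells incubate 16 hr at 37 °C, then ONE-Glo is added for 30 min before luminescence reading.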
AT treatment – qHTS Assay for Identifying a Potential Treatment of Ataxia-Telangiectasia; F2112 A-T fibroblasts, KAP-1 phosphorylation AlphaLISA; neocarzinostatin DNA damage 30 min before lysis; Potency, µM (highest dose often 57.5 µM), actives largely listed as activators; 0.19% of 320,000 active; note: nearly all actives have a fitted effect of over 45% in size
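hTERT-immortalized A-T patient fibroblasts (F2112), 500 cells/well in OPTI-MEM, 1% FBS, got compounds for 60 min, then NCS for 30 min at 37C. Lysates were then assayed for phospho-KAP-1 by AlphaLISA (anti-pKAP1 donor, anti-KAP1 acceptor beads), 6 hr at 25C.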
SW480 rereplic – A quantitative high throughput screen for small molecules that induce DNA re-replication in SW480 colon adenocarcinoma cells; 1.8% of 340,000 active; Potency, µM (titrated, usually from 46.1 µM), actives largely listed as activators; SW480 DNA re-replication, Hoechst DNA content imaging, 48 h; note: nearly all actives have a fitted effect of over 55% in size
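Treated cells incubate 48 hr (37 C, 5% CO2), are stained 40 min with Hoechst, and nuclear fluorescence is enumerated; a rise in nuclei with high DNA signal marks re-replication.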
MCF10A rerep – A quantitative high throughput screen for small molecules that induce DNA re-replication in MCF 10a normal breast cells; 2.9% of 350,000 active; MCF 10A DNA re-replication, Hoechst nuclear intensity, 48 h; AID 624296, 2012; Potency, µM (doses to about 46.1 µM), actives largely listed as activators; note: nearly all actives have a fitted effect of over 50% in size
Hits are given with their value; [ ] = remark or other dose. Calls come from the whole dose curve; as a rule, active = well fitted curve in the direction sought with a large enough effect; inconclusive = small, poorly fitted or top-dose-only effect, or another doubt; inactive = no such curve, though single readings can be large; an effect the other way counts as inactive or inconclusive.

Cc1cc(C(F)(F)Cl)n2ncc(-c3ccccn3)c2n1 was read as ELG1 genotoxic inactive, p53 reactivator inactive, ELG1 DNA repair inactive, AT treatment inactive, SW480 rereplic inconclusive and MCF10A rerep inactive.
`CC1CC(C)CN(C(=O)C2CCN(S(=O)(=O)c3ccc4c(c3)CC(C)N4C(=O)C3CC3)CC2)C1` (configuration not stated) gave ELG1 genotoxic inactive[9.26 µM], p53 reactivator inactive, ELG1 DNA repair inactive, AT treatment inactive, SW480 rereplic inactive and MCF10A rerep inactive.
For Nc1c(C(=O)N/N=C/c2cccnc2)oc2nc(-c3ccco3)cc(-c3ccco3)c12 the results were ELG1 genotoxic inactive, p53 reactivator inactive, ELG1 DNA repair 2.9µM, AT treatment inactive, SW480 rereplic inconclusive and MCF10A rerep inconclusive.
Screening CCN1CCN(c2ccc(S(=O)(=O)N3CCCCC3)cc2NC(=O)c2ccc([N+](=O)[O-])s2)CC1 returned ELG1 genotoxic inactive, p53 reactivator inactive, ELG1 DNA repair inconclusive, AT treatment inactive, SW480 rereplic 13µM and MCF10A rerep inconclusive.
`Cc1ccc(CN=C2NC(=O)C(CC(=O)NCCc3ccccc3)S2)cc1` (configuration not stated) gave ELG1 genotoxic inactive, p53 reactivator inactive, ELG1 DNA repair inactive and AT treatment inactive.
CC(C)(C)NC(=O)COC(=O)c1ccc2c(c1)C(=O)N(Cc1ccco1)C2=O was read as ELG1 genotoxic inactive, p53 reactivator inactive, ELG1 DNA repair inactive, AT treatment inactive, SW480 rereplic inactive and MCF10A rerep inactive.
O=C(Cc1ccccc1F)N1CCN(S(=O)(=O)c2ccc(Cl)cc2)CC1 was read as ELG1 genotoxic inactive, p53 reactivator inactive, ELG1 DNA repair inactive, AT treatment inactive, SW480 rereplic inconclusive and MCF10A rerep 16µM.
Screening CC(=O)N=c1c(C#N)cc2c(=O)n3cccc(C)c3nc2n1Cc1ccco1 returned ELG1 genotoxic inactive, p53 reactivator inactive, ELG1 DNA repair inconclusive, AT treatment inactive, SW480 rereplic 0.58µM and MCF10A rerep inconclusive.
`CC(=O)Nc1ccc(S(=O)(=O)N2CCCC(C(=O)N3CCN(c4ccccc4)CC3)C2)cc1` (configuration not stated) gave ELG1 genotoxic inactive, ELG1 DNA repair 21µM, AT treatment inactive, SW480 rereplic inactive and MCF10A rerep inactive.
CCCC(c1nnnn1CC1CCCO1)N1CCN(c2nc3ccccc3s2)CC1 (configuration not stated) was read as ELG1 genotoxic inactive, p53 reactivator inactive, ELG1 DNA repair 23µM, SW480 rereplic inconclusive and MCF10A rerep inactive.
Cc1ccc(C)c(NC(=O)CSc2nc3nc(-c4cccs4)cc(C(F)(F)F)c3c(=O)[nH]2)c1 was read as ELG1 genotoxic inactive, p53 reactivator inactive, ELG1 DNA repair inconclusive, AT treatment inactive, SW480 rereplic inactive and MCF10A rerep 20.6µM.
`Cc1nn(-c2ccccc2)c(Cl)c1C(=O)NNC(=O)c1ccccc1O` gave ELG1 genotoxic inactive, p53 reactivator inconclusive, ELG1 DNA repair inconclusive, AT treatment inactive, SW480 rereplic inconclusive and MCF10A rerep inactive.
`CCS(=O)(=O)N1Cc2ccccc2CC1C(=O)N(C)CC(=O)Nc1cccc(F)c1` (configuration not stated) gave ELG1 genotoxic inactive, p53 reactivator inactive, ELG1 DNA repair inconclusive, AT treatment inactive, SW480 rereplic inactive and MCF10A rerep inactive.
Cn1cc(CN2CCN(c3ccc(Cl)cn3)CC2)c(-c2ccccc2F)n1 was read as ELG1 genotoxic inactive, p53 reactivator inactive, ELG1 DNA repair inactive, AT treatment inactive, SW480 rereplic inactive and MCF10A rerep inactive.
Screening O=C(O)c1ccc2nc(-c3ccco3)c(-c3ccco3)nc2c1 returned ELG1 genotoxic inactive, p53 reactivator inactive, ELG1 DNA repair inactive, AT treatment inactive, SW480 rereplic inactive and MCF10A rerep inactive.
For Cc1ccc(C(=O)CCS(=O)(=O)c2ccc(Cl)cc2)cc1 the results were ELG1 genotoxic inactive, p53 reactivator inactive, ELG1 DNA repair inactive, AT treatment inactive, SW480 rereplic 9.2µM and MCF10A rerep 3.26µM.
For Cc1ccc(Cl)cc1NC(=O)[C@@H]1CCC(=O)N1C1OC(=O)c2ccccc21 (some centres not stated) the results were ELG1 genotoxic inactive, p53 reactivator inactive, ELG1 DNA repair inactive, AT treatment inactive, SW480 rereplic inactive and MCF10A rerep inactive.
COc1ccccc1NC(=O)CN(C)S(=O)(=O)c1cccc2cccnc12 was read as ELG1 genotoxic inactive, p53 reactivator inactive, ELG1 DNA repair inactive, AT treatment inactive, SW480 rereplic inactive and MCF10A rerep inactive.
For O=C(CSc1cn(CCNC(=O)c2ccc3ccccc3c2)c2ccccc12)NCc1ccco1 the results were ELG1 genotoxic inconclusive, p53 reactivator inactive, ELG1 DNA repair 23µM, AT treatment inactive, SW480 rereplic inactive and MCF10A rerep inactive.
For Cc1sc(NC(=O)/C=C/C(=O)O)c(C(N)=O)c1-c1ccc(C(C)(C)C)cc1 the results were ELG1 genotoxic inactive, p53 reactivator inactive, ELG1 DNA repair inactive, AT treatment inactive, SW480 rereplic inconclusive and MCF10A rerep 21µM.
Screening COc1ccc(CC(=O)NCc2ccc(-n3cccc3)cc2)cc1OC returned ELG1 genotoxic inactive, p53 reactivator inactive, ELG1 DNA repair inactive, AT treatment inactive, SW480 rereplic 5.2µM and MCF10A rerep 5.8µM.
O=C(CNC(=O)c1cccc(F)c1)N/N=C/c1cc(Br)ccc1OC(=O)/C=C/c1ccco1 was read as ELG1 genotoxic inconclusive, p53 reactivator inconclusive, ELG1 DNA repair inactive, AT treatment inactive, SW480 rereplic 5.2µM and MCF10A rerep inactive.
Screening OCCN1CCN(c2ncnc3scc(-c4ccc(F)cc4)c23)CC1 returned ELG1 genotoxic inactive, p53 reactivator inactive, ELG1 DNA repair inconclusive, AT treatment inactive, SW480 rereplic inactive and MCF10A rerep inactive.
COc1ccc2sc(-c3ccc(N(C)C)cc3)c(-c3cnc(OC)nc3)c2c1 was read as ELG1 genotoxic inactive, p53 reactivator inconclusive, ELG1 DNA repair inactive, AT treatment inactive, SW480 rereplic inactive[9.22 µM] and MCF10A rerep inconclusive.
`Cc1ccc(-n2c(SCC(=O)Nc3cc(S(=O)(=O)N4CCOCC4)ccc3Cl)nc3ccccc3c2=O)cc1` gave ELG1 genotoxic inactive, p53 reactivator inactive, ELG1 DNA repair inactive, AT treatment inactive, SW480 rereplic inactive and MCF10A rerep inactive.
